Experimental data: PubChem BioAssay (Tox21)
Records with an inconclusive call do not appear. Active and inactive are the calls of the source. Unless noted, the call rests on the fitted dose curve.

Key:
[1] = Nuclear factor erythroid 2-related factor 2/antioxidant responsive element (Nrf2/ARE) small molecule agonists: qHTS cell viability counter screen in human keratinocytes (AID 1919968; active means well fitted curve in the direction sought with a large enough effect in the repeat runs; an effect the other way counts as inactive or inconclusive; further: nearly all actives have a fitted effect of over 55% in size)
How it was run: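 KeratinoSens cells (HaCaT keratinocytes stably carrying an ARE-luciferase reporter) were seeded at 1,500 cells/well and rested 5 h at 37 C/5% CO2. They were then exposed to compounds in DMSO for 23 h. Viability was read by CellTiter-Fluor fluorescence after 1 h.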

[2] = Nuclear factor erythroid 2-related factor 2/antioxidant responsive element (Nrf2/ARE) small molecule agonists: luciferase reporter gene qHTS assay in human keratinocytes (AID 1919969); further: nearly all actives have a fitted effect of over 35% in size
[3] = molecular target: Gonadotropin-releasing hormone receptor (Homo sapiens) (UniProt P30968); experiment: Human gonadotropin-releasing hormone receptor (GnRHR) small molecule agonists, calcium flux assay in GnRHR-HEK293 cells (AID 1920063); further: nearly all actives have a fitted effect of over 35% in size
How it was run: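 HEK293 cells stably expressing human GnRHR were plated 18 h at 37 °C, loaded with calcium dye 1 h at 37 °C, then given compound in agonist mode; fluorescence (Ex/Em 480/540) read kinetically for 3 min at 1 s intervals.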

[4] = molecular target: KiSS-1 receptor (Homo sapiens) (UniProt Q969F8); experiment: Human kisspeptin (KISS1R) small molecule agonists, calcium flux assay in KISS1R-HEK293 cells (AID 1920064; active means well fitted curve in the direction sought with a large enough effect in the repeat runs; an effect the other way counts as inactive or inconclusive)
How it was run: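 HEK293 cells stably expressing human KISS1R were plated 18 h at 37 °C, loaded with calcium dye for 1 h at 37 °C, then given compound by pin tool. Fluorescence (Ex/Em 480/540) was read kinetically for 3 min.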

[5] = G protein-coupled receptor (GPCR) small molecule agonists, calcium flux assay: HEK293 wild type cell line counter screen (AID 1920065)
How it was run: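 Cells were plated and cultured 18 h at 37 C/5% CO2, then loaded with calcium dye for 1 h at 37 C. Compounds in DMSO were pin-transferred in agonist mode, and fluorescence (Ex/Em 480/540) was read kinetically for 3 min at 1 s intervals.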

[6] = p53 small molecule agonists, cell-based qHTS assay with human liver microsomes (AID 1963577)
How it was run: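 p53RE-bla cells, 4,000/well, compound added after 5 h, with human liver microsomes 0.5 mg/mL and NADPH 0.5 mg/mL final; 16 h at 37 C, then LiveBLAzer 2 h RT, fluorescence.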

[7] = p53 small molecule agonists, cell-based qHTS assay with rat liver microsomes (AID 1963578)
How it was run: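 p53RE-bla cells, 4,000/well, pre-incubated 5 h, then given compounds plus rat liver microsomes (0.5 mg/mL final) and NADPH (0.5 mg/mL final). Incubation 16 h at 37 C; beta-lactamase reporter read by LiveBLAzer fluorescence after 2 h at room temperature.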

[8] = p53 small molecule agonists, cell-based qHTS assay with human liver microsomes: qHTS cell viability counter screen (AID 1963579); further: nearly all actives have a fitted effect of over 45% in size
How it was run: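 p53RE-bla cells, 4,000/well, dosed 5 hours after plating, with human liver microsomes (0.5 mg/mL final) plus NADPH (0.5 mg/mL final), 16 hours at 37 C. Viability read as CellTiter-Glo luminescence after 30 min at room temperature.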

[9] = p53 small molecule agonists, cell-based qHTS assay with rat liver microsomes: qHTS cell viability counter screen (AID 1963580); further: nearly all actives have a fitted effect of over 45% in size
How it was run: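 Viability is assessed in parallel with the p53 reporter read: HCT-116 p53RE-bla cells receive compounds plus rat microsomes and NADPH (0.5 mg/mL final apiece), incubate 16 h at 37 C, and then CellTiter-Glo luminescence is recorded.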

[10] = p53 small molecule agonists, cell-based qHTS assay: qHTS cell viability counter screen (AID 1963581); further: nearly all actives have a fitted effect of over 45% in size
How it was run: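 p53RE-bla HCT-116 cells were exposed to compounds for 16 h at 37 C; after the beta-lactamase FRET read in the same wells, CellTiter-Glo was added and luminescence (intracellular ATP) read after 30 min at room temperature.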

[11] = p53 small molecule agonists, cell-based qHTS assay (AID 1963582; active means well fitted activation curve with a large enough effect in the signal ratio in the repeat runs, not every such curve was filed as active; the % refers to the signal ratio)
How it was run: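 p53RE-bla beta-lactamase reporter cells rested 5 h at 37 C/5% CO2, then received compounds in DMSO by pin transfer and were incubated 16 h at 37 C. LiveBLAzer B/G FRET substrate was loaded for 2 h at room temperature before fluorescence reading.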

[12] = molecular target: 5-hydroxytryptamine receptor 2A (Homo sapiens) (UniProt P28223); experiment: 5-hydroxytryptamine receptor 2A (HTR2A) small molecule agonists, cell-based qHTS assay (AID 1963587); further: nearly all actives have a fitted effect of over 30% in size
How it was run: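 CHO cells stably expressing human HTR2A, plated 18 h, loaded with calcium dye 1 h at 37 C. Agonist mode: compounds added and intracellular calcium fluorescence recorded kinetically for 2 min at 1 sec intervals.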

[13] = molecular target: Muscarinic acetylcholine receptor M1 (Homo sapiens) (UniProt P11229); experiment: Cholinergic receptor muscarinic 1 (CHRM1) small molecule antagonists, cell-based qHTS assay (AID 1963588); further: nearly all actives have a fitted effect of over 40% in size; further: potency means the concentration at half of the fitted maximal effect
How it was run: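 CHRM1-CHO calcium-flux assay, antagonist mode. Cells were seeded 18 h, dye-loaded 1 h at 37 C and given compound for 5 min at RT, then acetylcholine was added at 50nM. FDSS fluorescence was read 3 min; 15 concentrations, three runs.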

[14] = molecular target: Muscarinic acetylcholine receptor M1 (Homo sapiens) (UniProt P11229); experiment: Cholinergic receptor muscarinic 1 (CHRM1) small molecule agonists, cell-based qHTS assay (AID 1963589); further: nearly all actives have a fitted effect of over 35% in size
How it was run: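 CHO cells stably expressing human CHRM1, seeded 18 h at 37 C/5% CO2, dye-loaded 1 h at 37 C, then given compound in agonist mode; intracellular calcium fluorescence read kinetically at 1 s intervals. Fifteen concentrations, three independent runs.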

[15] = cAMP Responsive Elements (CRE) small molecule agonists, cell-based qHTS assay (AID 1963590)
How it was run: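 CRE-bla HEK 293T cells in DMEM with 10% dialyzed FBS, NEAA, pyruvate and 25 mM HEPES were plated 18 h at 37 C/5% CO2, then exposed to compounds in DMSO for 3 h before LiveBLAzer B/G FRET substrate addition.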

[16] = cAMP Responsive Elements (CRE) small molecule antagonists, cell-based qHTS assay (AID 1963591; active means well fitted inhibition curve with a large enough effect in the signal ratio in the repeat runs, not every such curve was filed as active; the % refers to the signal ratio)
How it was run: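 CRE-bla HEK293T cells were plated 18 h at 37 °C/5% CO2, pinned with compound in DMSO, then stimulated with NKH477 at 0.25 uM final for 3 h. LiveBLAzer B/G FRET substrate was added and plates incubated 2 h at room temperature.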

[17] = molecular target: Beta-2 adrenergic receptor (Homo sapiens) (UniProt P07550); experiment: Adrenergic beta2 receptor (ADRB2) small molecule antagonists, cell-based qHTS assay (AID 1963592); further: series mostly up to about 92 µM; nearly all actives have a fitted effect of over 50% in size
How it was run: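 Cells (CHO, stable ADRB2 overexpression) incubated 18-20hr at 37C; compounds added from DMSO; agonist mix (1nM isoproterenol, 100uM IBMX, 25uM Ro-20-1724) added; 0.5hr RT; d2-cAMP and anti-cAMP-cryptate added; 1hr RT; 665/615 nm read.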

[18] = molecular target: Beta-2 adrenergic receptor (Homo sapiens) (UniProt P07550); experiment: Adrenergic beta2 receptor (ADRB2) small molecule agonists, cell-based qHTS assay (AID 1963593);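 further: CHO cells stably overexpressing human ADRB2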
How it was run: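 CHO cells stably over-expressing ADRB2 were plated overnight at 37C, then dosed with compounds plus a stimulation mix containing 100uM IBMX and 25uM Ro-20-1724 for 0.5hr at room temperature. cAMP was measured by HTRF competition, 1hr.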

[19] = molecular target: D(2) dopamine receptor (Homo sapiens) (UniProt P14416); experiment: Dopamine D2 receptor (DRD2) small molecule agonists, cell-based qHTS assay (AID 1963594); further: nearly all actives have a fitted effect of over 35% in size
How it was run: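 HEK293 cells stably expressing human DRD2, pre-treated with PDE inhibitor Ro20-1724 (0.1 mM final) and compound 10 min at room temperature, then stimulated with NKH477 (200nM […]) for 30 min. cAMP read by HTRF (665/620 nm).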

[20] = molecular target: D(2) dopamine receptor (Homo sapiens) (UniProt P14416); experiment: Dopamine D2 receptor (DRD2) small molecule antagonists, cell-based qHTS assay (AID 1963595; active means well fitted inhibition curve with a large enough effect in the signal ratio in the repeat runs, with a control signal flat; the % refers to the signal ratio)
How it was run: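 In this cell-based antagonist screen, compounds act for 10 min at room temperature before a 30 min challenge with 12 nM quinpirole and 200 nM NKH477. cAMP is quantified by HTRF competition in DRD2-HEK293 cells containing 0.1 mM Ro20-1724.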

Measured: Potency

Sequence of D(2) dopamine receptor (Homo sapiens) (P14416 whole entry, looked up): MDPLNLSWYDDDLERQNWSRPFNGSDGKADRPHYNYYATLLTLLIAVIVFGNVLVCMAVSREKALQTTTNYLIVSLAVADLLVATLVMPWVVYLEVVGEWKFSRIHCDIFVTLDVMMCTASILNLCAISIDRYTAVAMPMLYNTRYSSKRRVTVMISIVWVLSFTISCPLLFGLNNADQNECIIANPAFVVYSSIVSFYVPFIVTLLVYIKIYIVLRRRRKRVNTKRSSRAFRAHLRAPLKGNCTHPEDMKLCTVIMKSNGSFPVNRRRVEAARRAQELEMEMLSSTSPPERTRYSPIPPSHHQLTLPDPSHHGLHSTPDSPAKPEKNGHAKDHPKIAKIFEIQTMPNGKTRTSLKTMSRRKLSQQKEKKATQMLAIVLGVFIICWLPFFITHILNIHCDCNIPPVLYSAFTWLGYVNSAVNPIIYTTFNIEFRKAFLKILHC
Sequence of Beta-2 adrenergic receptor (Homo sapiens) (P07550 whole entry, looked up): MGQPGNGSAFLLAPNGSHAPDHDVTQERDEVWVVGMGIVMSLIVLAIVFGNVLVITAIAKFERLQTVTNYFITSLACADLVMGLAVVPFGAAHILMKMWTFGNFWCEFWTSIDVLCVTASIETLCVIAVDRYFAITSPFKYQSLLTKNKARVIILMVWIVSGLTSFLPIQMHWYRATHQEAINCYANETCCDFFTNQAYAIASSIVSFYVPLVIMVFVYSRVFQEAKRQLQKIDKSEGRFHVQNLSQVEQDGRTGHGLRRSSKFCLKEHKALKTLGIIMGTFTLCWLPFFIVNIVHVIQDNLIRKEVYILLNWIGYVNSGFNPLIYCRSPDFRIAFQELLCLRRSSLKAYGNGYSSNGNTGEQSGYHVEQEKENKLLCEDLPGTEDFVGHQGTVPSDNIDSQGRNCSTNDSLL
Sequence of KiSS-1 receptor (Homo sapiens) (Q969F8 whole entry, looked up): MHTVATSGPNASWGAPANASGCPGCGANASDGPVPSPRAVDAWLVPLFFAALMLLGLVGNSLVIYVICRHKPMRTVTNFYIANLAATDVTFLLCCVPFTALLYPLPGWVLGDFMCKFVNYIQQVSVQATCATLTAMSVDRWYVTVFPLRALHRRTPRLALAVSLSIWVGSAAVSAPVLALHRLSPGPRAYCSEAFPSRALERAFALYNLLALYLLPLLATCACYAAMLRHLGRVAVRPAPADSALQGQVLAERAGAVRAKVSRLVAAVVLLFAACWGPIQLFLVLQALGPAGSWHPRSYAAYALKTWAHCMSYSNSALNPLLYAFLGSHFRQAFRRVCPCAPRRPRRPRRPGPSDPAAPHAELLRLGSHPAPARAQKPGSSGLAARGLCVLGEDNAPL
Sequence of Gonadotropin-releasing hormone receptor (Homo sapiens) (P30968 whole entry, looked up): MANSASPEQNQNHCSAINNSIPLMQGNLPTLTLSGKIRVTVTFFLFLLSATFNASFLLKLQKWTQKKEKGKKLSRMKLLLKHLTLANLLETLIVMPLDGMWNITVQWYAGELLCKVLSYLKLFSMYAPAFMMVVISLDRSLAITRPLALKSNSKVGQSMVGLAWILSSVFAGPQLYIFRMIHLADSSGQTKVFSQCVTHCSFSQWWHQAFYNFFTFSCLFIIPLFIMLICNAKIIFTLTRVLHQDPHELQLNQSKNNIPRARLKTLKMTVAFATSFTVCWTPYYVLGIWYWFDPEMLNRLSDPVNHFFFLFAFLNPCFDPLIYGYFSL
Sequence of Muscarinic acetylcholine receptor M1 (Homo sapiens) (P11229 whole entry, looked up): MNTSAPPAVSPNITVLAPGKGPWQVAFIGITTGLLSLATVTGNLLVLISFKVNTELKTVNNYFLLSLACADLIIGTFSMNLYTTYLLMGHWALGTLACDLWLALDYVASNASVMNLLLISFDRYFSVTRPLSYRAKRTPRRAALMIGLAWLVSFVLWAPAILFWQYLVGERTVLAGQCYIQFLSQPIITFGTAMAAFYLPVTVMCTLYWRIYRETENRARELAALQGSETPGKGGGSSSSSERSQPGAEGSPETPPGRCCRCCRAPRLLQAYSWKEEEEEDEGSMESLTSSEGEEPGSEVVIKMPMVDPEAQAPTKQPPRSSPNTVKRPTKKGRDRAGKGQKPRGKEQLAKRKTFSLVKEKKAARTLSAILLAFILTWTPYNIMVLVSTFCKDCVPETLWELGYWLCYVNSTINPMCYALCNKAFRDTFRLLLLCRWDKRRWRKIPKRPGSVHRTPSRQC
Sequence of 5-hydroxytryptamine receptor 2A (Homo sapiens) (P28223 whole entry, looked up): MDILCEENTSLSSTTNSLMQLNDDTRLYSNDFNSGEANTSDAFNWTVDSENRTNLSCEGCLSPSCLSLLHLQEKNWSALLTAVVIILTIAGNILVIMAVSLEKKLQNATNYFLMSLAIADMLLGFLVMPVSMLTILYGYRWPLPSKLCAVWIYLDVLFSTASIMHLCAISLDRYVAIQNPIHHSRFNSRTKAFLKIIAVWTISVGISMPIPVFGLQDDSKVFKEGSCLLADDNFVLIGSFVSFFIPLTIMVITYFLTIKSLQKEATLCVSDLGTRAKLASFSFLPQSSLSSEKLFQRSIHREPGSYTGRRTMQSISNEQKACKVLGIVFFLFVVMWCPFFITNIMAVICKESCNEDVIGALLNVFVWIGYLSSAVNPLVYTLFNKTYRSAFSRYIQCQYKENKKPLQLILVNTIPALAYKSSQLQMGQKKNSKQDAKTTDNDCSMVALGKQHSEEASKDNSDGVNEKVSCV

COc1ccc(-c2cc(=O)c3c(O)cc(O[C@@H]4O[C@H](CO[C@@H]5O[C@@H](C)[C@H](O)[C@@H](O)[C@H]5O)[C@@H](O)[C@H](O)[C@H]4O)cc3o2)cc1O
inactive: [1] | [2] | [3] | [4] | [5] | [6] | [7] | [8] | [9] | [10] | [11] | [12] | [13] | [14] | [15] | [16] | [17] | [18] | [19] | [20]

CO[C@H]1O[C@H](CO)[C@@H](O)[C@H](O)[C@H]1O
inactive: [1] | [2] | [3] | [4] | [5] | [6] | [7] | [8] | [9] | [10] | [11] | [12] | [13] | [14] | [15] | [16] | [17] | [18] | [20]

O=C(OC1C[C@H]2CC[C@@H](C1)[N+]21CCCC1)C(O)(c1ccccc1)c1ccccc1 (stereo partly drawn)
inactive: [1] | [2] | [3] | [4] | [5] | [6] | [7] | [8] | [9] | [10] | [11] | [12] | [14] | [15] | [16] | [17] | [18] | [19]
active: [13] 1.5 nM

CC(c1cc(C(C)(C)C)cc(C(C)(C)C)c1O)c1cc(C(C)(C)C)cc(C(C)(C)C)c1O
inactive: [1] | [2] | [3] | [4] | [5] | [6] | [7] | [8] | [9] | [10] | [11] | [14] | [15] | [16] | [17] | [19] | [20]

O=c1c2ccccc2nnn1CCl
inactive: [1] | [2] | [3] | [4] | [5] | [6] | [7] | [8] | [9] | [10] | [11] | [12] | [13] | [14] | [15] | [16] | [17] | [18] | [20]

CCCCCCCCCCOC(C)=O
inactive: [1] | [2] | [3] | [4] | [5] | [6] | [7] | [8] | [9] | [10] | [11] | [12] | [13] | [14] | [15] | [16] | [17] | [18] | [19] | [20]

[O-][n+]1cccc(CO)c1
inactive: [1] | [2] | [3] | [4] | [5] | [6] | [7] | [8] | [9] | [10] | [11] | [12] | [13] | [14] | [15] | [16] | [17] | [19] | [20]
